From PubChem
The list is not random: actives were taken first. Their share in the collection is about 7.7%.
NOMO-1 viab = NOMO-1 AML cell viability reduction, primary screen, STK33 inhibitor project, CellTiter-Glo luminescence; NOMO-1 AML viability, 72 h; inhibition, % (test concentration not listed); 37,000 tested, 7.5% active; AID 2330, 2010; in the data active = inhibition above about 80%; inconclusive = no clear call, values can overlap the other calls
Shh pathway inh = Hedgehog pathway signaling inhibitors, primary screen, luminescence, Shh-LIGHT2 cells, Gli-luciferase | 22,000 tested, 2.1% active | AID 2313, 2010 | inhibition, % (concentration not given with the values) | Shh-LIGHT2 Gli-luciferase reporter, 30 h;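 active = mean inhibition across valid replicates above about 65%, limit read from the data; inconclusive = mean under the limit, yet half or more replicates past it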;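 note: pathway switched on by Shh-conditioned medium diluted 1 in 25 in low serum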
PD-1 reversal = activators reversing PD-1 mediated T-cell inhibition, primary screen, luminescence, primary human CD4 T cells, PD-L1 beads. CellTiter-Glo 96 h. activation, % (no concentration beside the values). 29,000 tested, under 10 active. AID 2316, 2010; call rule not given here;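 note: 0% = median vehicle wells and 100% = positive control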
Active calls of the source: *; ? = inconclusive; . = no result given.

SMILES	NOMO-1 viab	Shh pathway inh	PD-1 reversal
C/C=C(/C)C(=O)O[C@H]1C(C)=C2[C@H]([C@@H]1OC(=O)CCCCCCC)[C@@](C)(OC(C)=O)C[C@H](OC(=O)CCC)[C@@]1(O)[C@H]2OC(=O)[C@@]1(C)O	122*	103*	.
CO[C@H]1[C@@H](O)[C@@H](C)O[C@@H](O[C@@H]2C=C3C(OC(C)=O)CC4(O)C(CC[C@]5(C)[C@@H](C6=CC(=O)OC6)CC[C@]45O)[C@@]3(C)CC2)[C@@H]1O (stereo partly drawn)	122*	-2	-30
CN1Cc2c(ccc3c2OCO3)[C@@H]2[C@H]1c1cc3c(cc1C[C@@H]2O)OCO3	138*	-8	0
COc1ccc2c(c1OC)CN1CCc3cc4c(cc3C1C2)OCO4 (stereo not drawn)	15	-18	.
CN(C)Cc1c[nH]c2ccccc12	16	?	.
COc1cc([C@@H]2c3cc4c(cc3[C@@H](O)C3COC(=O)C32)OCO4)cc(OC)c1O (stereo partly drawn)	102*	90*	.
CC(C(=O)Nc1ccc(Cl)cc1C(=O)c1ccccc1)N1C(=O)C2C3C=CC(C3)C2C1=O (stereo not drawn)	36	.	-4
C=C1[C@]23C(=O)O[C@@H](C)[C@]2(O)C(=O)O[C@@]1(C)[C@H](OC(C)=O)C1=C(C)[C@@]2(C=CC(=O)OC2(C)C)CCC13C (stereo partly drawn)	13	10	1
CCCCCc1cc(O)c2c(c1)OC(C)(C)[C@@H]1CCC(C(=O)O)=CC21 (stereo partly drawn)	20	24	9
CCC1=CC2CN3CCc4c([nH]c5ccccc45)[C@@](C(=O)OC)(C2)[C@@H]13	33	9	1
CN(C)C(=O)Oc1ccnc(SCc2c(F)cccc2Cl)n1	68	9	1
C[C@]12CC[C@H](O)C[C@H]1CC[C@@H]1[C@@H]2CC[C@]2(C)[C@@H](C3=CC(=O)OC3)CC[C@]12O	120*	-20	.
c1ccc2c(CNCCc3c[nH]c4ccccc34)cccc2c1	106*	56	-5
C/C=C(\C)C(=O)OC1C(C)=C2C(C1OC(=O)CCCCCCC)C(C)(OC(C)=O)CC(OC(=O)CCC)C1(O)C2OC(=O)C1(C)O (stereo not drawn)	120*	101*	-14
CCCC(C)n1[nH]c(=O)c2c1NC(=O)CSC2c1cccc([N+](=O)[O-])c1 (stereo not drawn)	15	.	3
CCCC(=O)O[C@@H]1[C@@H](C)[C@@]2(O)[C@@H](C=C(CO)C[C@]3(O)C(=O)C(C)=C[C@@H]23)[C@@H]2C(C)(C)[C@]12OC(=O)CCC	59	70*	10
CC[C@@H](C)C(=O)O[C@H]1[C@H](O)[C@H]2[C@@H](CN3C[C@@H](C)CC[C@H]3[C@@]2(C)O)C2C[C@]34O[C@@]5(O)[C@@H](OC(=O)[C@](C)(O)CC)CC[C@@]3(C)[C@@H]5[C@@H](OC(C)=O)[C@@H](OC(C)=O)[C@H]4[C@@]21O (stereo partly drawn)	15	9	2
COc1ccc2c(c1OC)C(=O)O[C@H]2[C@H]1c2cc3c(cc2CCN1C)OCO3	15	53	.
COC[C@H]1OC(=O)c2coc3c2[C@@]1(C)C1=C(C3=O)[C@@H]2CCC(=O)[C@@]2(C)C[C@H]1OC(C)=O	90*	-12	-22
CCC(O)CC1CCCC(CC(O)c2ccccc2)N1C (stereo not drawn)	51	8	1
c1cncc(C2Nc3ccccc3-n3cccc32)c1 (stereo not drawn)	72	-41	-6
Cc1ccc(NC(=O)c2cc(C)n(C(C)(C)C)n2)cc1	6	-182	-1
C=C(C)c1cc2cc(C(C)=O)c(O)cc2o1	66	-58	.
C[C@H]1CC[C@@H]2[C@@H](C)[C@H]3[C@H](C[C@H]4[C@@H]5CC=C6C[C@@H](O[C@@H]7O[C@H](CO)[C@H](O)[C@H](O[C@@H]8O[C@H](CO)[C@@H](O)[C@H](O)[C@H]8O)[C@H]7O[C@@H]7O[C@@H](C)[C@H](O)[C@@H](O)[C@H]7O)CC[C@]6(C)[C@H]5CC[C@]34C)N2C1	32	2	0
CN1C[C@H](CNC(=O)OCc2ccccc2)C[C@@H]2c3cccc4c3c(cn4C)C[C@H]21	104*	50	.
SMILES	NOMO-1 viab	Shh pathway inh	PD-1 reversal
O=c1[nH]c2ccccc2n1C1CCN(CCCC(c2ccc(F)cc2)c2ccc(F)cc2)CC1	116*	73*	.
CCCN1CCc2cccc3c2[C@H]1Cc1ccc(O)c(O)c1-3	113*	25	.
O=C(O)C1C2CCC(O2)C1C(=O)NCCc1ccccc1 (stereo not drawn)	69	.	-12
Cc1nn(Cc2cccc(C(=O)Nc3ccc4oc(=O)cc(C(F)(F)F)c4c3)c2)c(C)c1Cl	37	.	2
C[C@@H]1CCC/C=C/[C@H]2C[C@@H](O)C[C@@H]2[C@@H](O)/C=C\C(=O)O1	108*	101*	-6
C[C@]12C=CC(=O)C=C1CC[C@@H]1C2CC[C@]2(C)C(=O)CCC12 (stereo partly drawn)	12	-5	-1
COC(=O)c1c(C)n(CCCOC(C)C)c2c1cc(O)c1ccccc12	4	.	-2
CC(=O)NC1C(OC2OC(CC(O)C3OC(n4ccc(=O)[nH]c4=O)C(O)C3O)C(O)C(O)C2NC(=O)/C=C/CCCCCCCCCC(C)C)OC(CO)C(O)C1O (stereo not drawn)	108*	108*	-4
COCc1cc(OC(=O)N(C)C)nc(-c2ccncc2)n1	22	.	-1
c1cncc(C2N=C(c3cnccn3)NN2)c1 (stereo not drawn)	-4	-53	5
N#CC(O[C@@H]1O[C@H](CO[C@@H]2O[C@H](CO)[C@@H](O)[C@H](O)[C@H]2O)[C@@H](O)[C@H](O)[C@H]1O)c1ccccc1 (stereo partly drawn)	35	33	7
CC1OC(n2cnc3c(N)ncnc32)C[C@H]1O (stereo partly drawn)	7	20	4
CCOC(=O)CN1C(=O)C2(C(C(=O)OCC)=C(N)OC3=C2C(=O)CC(C)(C)C3)c2ccccc21 (stereo not drawn)	2	29	4
CO[C@H]1[C@@H](O)[C@@H](C)O[C@@H](OC2CCC3(C)C(CC[C@@H]4[C@@H]3CCC3(C)C(C5=CC(=O)OC5)C(O)CC43O)C2)[C@@H]1O (stereo partly drawn)	121*	-10	-16
COC(=O)CC1(CC(=O)OC)C(=O)N(C)C(=O)N(C)C1=O	-9	.	1
CC(CCc1ccc(O)cc1)O[C@@H]1O[C@H](CO[C@H]2OC[C@](O)(CO)[C@H]2O)[C@@H](O)[C@H](O)[C@H]1O (stereo partly drawn)	-1	-5	1
N#Cc1c(Cl)cccc1Cl	-22	-15	.
COc1ccc2[nH]c3c(c2c1)CCN=C3C	-4	16	.
N#CC(O[C@@H]1O[C@H](CO)[C@@H](O)[C@H](O)[C@H]1O)c1ccccc1 (stereo partly drawn)	-15	-30	1
O=C(CCl)c1cc(Br)c(Br)s1	99*	-33	-26
CC1(C)C(=O)C=C[C@@]2(C)C1C[C@@H](O)[C@]1(C)C2CC[C@@]2(C)[C@H](c3ccoc3)OC(=O)[C@H]3O[C@]321 (stereo partly drawn)	24	10	.
C=CC/C=C\C/C=C\CCCCCCCc1cc(O)cc(O)c1	109*	28	1
CN1CCc2nc3sc(C(=O)C(C)(C)C)c(N)c3cc2C1	122*	?	-1
CCCCCc1cc(OC)c(CC=C(C)C)c(O)c1C(=O)O	.	-17	.
CCN(CC)P1(=O)OC(C)(C)CC1(C)O (stereo not drawn)	12	-18	1
COC(=O)C1CC(=O)C[C@H]2[C@]3(C)C[C@@H](c4ccoc4)OC(=O)[C@H]3CC[C@@]12C (stereo partly drawn)	1	0	3
CC[C@@H](CO)NC(=O)[C@@H]1C=C2c3cccc4c3c(cn4C)C[C@H]2N(C)C1	-9	.	2
